{"source": "paper PMC12864922", "about": "“TDP-43 directly inhibits mRNA accumulation in neurites through modulation of mRNA stability”", "binders": {"B1": {"name": "ENSMUSG00000035202.92|Lars2 (ssRNA)", "RNA": "GGGAGUUCUACAGUCCGACGAUCGCUUCGAUAUCCGCAUGCUAUUUUACCCUACUGAUGAUGUGUUGUUGCCAUGGUAAUCCUGCUCAGUACGAGAGGAACCGCAGCUAGCUUGUGUCUCCAGUGUCUUUUACCAUCACAGGCCCUGGCUCUGUGCUACCUCCCUAGAAUACCUGUGGUUCAUCACCUUCAGCUCACACUCCAUUCAGACAAUGCUCACUUAGGCCUACAAGCAAGGGAGAGGCUUAAGCACAAGGUCUUUAAGCUUGAUACUGUGCCUGGUCUCAAUGCCUAGAAAUUCCAACUCUUGCGGUCGCACUAGUGUGGAAUUCUCGGGUGUCAAGG"}, "B2": {"name": "ENSMUSG00000004113.188|Cacna1b (ssRNA)", "RNA": "GGGAGUUCUACAGUCCGACGAUCGCUUCGAUAUCCGCAUGCUAGCAAUGUUCCUGUAUGUUUCUACCCUGCCUGGGAUGUCCCCAAUGACCCUGGCUCCUCUGCUCAACCAAGUGCCUGAUCUCUGGCUCUGAGCAUCGUGGAUGAGGUACGGCCUCAGGAAGCAUCGGGUGGAUUGGGUGGGAGCUGCUCAGAGCAGCACGGGGGCUUGUGUCUUAGGGACAUUGACAGUGUCCAUCAGCAUGUCAGAGAAGCAGCUGUAGUGCCCGUGUUUCUCCCUGAGUCAUGGGUUCUGAAGAAGCCACUCUUGCGGUCGCACUAGUGUGGAAUUCUCGGGUGUCAAGG"}, "B3": {"name": "ENSMUSG00000058297.285|Spock2 (ssRNA)", "RNA": "GGGAGUUCUACAGUCCGACGAUCGCUUCGAUAUCCGCAUGCUAUGUGUGUGUGUGAGAGAGAGAGAGAGAGAGAGAGAGAGAGAGAGAGAGAAAGAGAGAGAGAAUGAGAGAGAAUGAGAGAGAGAAUACCCGAGGGCCACCCUGAUGCCCAGGAAGAGUGAGGGCAGCCCCCUGUGUGGUGGAAGAGGCUGGGCAGCUAGCUACUGGGGACCUUGUGCUGAGGCUUCCAGGACAAAGCCCCAGUCUGGCUCUCCCCCAGCCUCUCAGGGGCACUGGCUGGUCACAUCCACUGAGUAUUGAUCCUCUUGCGGUCGCACUAGUGUGGAAUUCUCGGGUGUCAAGG"}, "B4": {"name": "ENSMUSG00000058297.291|Spock2 (ssRNA)", "RNA": "GGGAGUUCUACAGUCCGACGAUCGCUUCGAUAUCCGCAUGCUAAGAGAGAGAGAGAAAGAGAGAGAGAAUGAGAGAGAAUGAGAGAGAGAAUACCCGAGGGCCACCCUGAUGCCCAGGAAGAGUGAGGGCAGCCCCCUGUGUGGUGGAAGAGGCUGGGCAGCUAGCUACUGGGGACCUUGUGCUGAGGCUUCCAGGACAAAGCCCCAGUCUGGCUCUCCCCCAGCCUCUCAGGGGCACUGGCUGGUCACAUCCACUGAGUAUUGAUCGGUUGGACUUUAGGGAAGAGCCUCCUCCUUCCCAUUCUCUUGCGGUCGCACUAGUGUGGAAUUCUCGGGUGUCAAGG"}, "B5": {"name": "ENSMUSG00000058297.286|Spock2 (ssRNA)", "RNA": "GGGAGUUCUACAGUCCGACGAUCGCUUCGAUAUCCGCAUGCUAUGUGUGAGAGAGAGAGAGAGAGAGAGAGAGAGAGAGAGAGAGAAAGAGAGAGAGAAUGAGAGAGAAUGAGAGAGAGAAUACCCGAGGGCCACCCUGAUGCCCAGGAAGAGUGAGGGCAGCCCCCUGUGUGGUGGAAGAGGCUGGGCAGCUAGCUACUGGGGACCUUGUGCUGAGGCUUCCAGGACAAAGCCCCAGUCUGGCUCUCCCCCAGCCUCUCAGGGGCACUGGCUGGUCACAUCCACUGAGUAUUGAUCGGUUGGCUCUUGCGGUCGCACUAGUGUGGAAUUCUCGGGUGUCAAGG"}, "B6": {"name": "ENSMUSG00000058297.298|Spock2 (ssRNA)", "RNA": "GGGAGUUCUACAGUCCGACGAUCGCUUCGAUAUCCGCAUGCUAAGAGAAUACCCGAGGGCCACCCUGAUGCCCAGGAAGAGUGAGGGCAGCCCCCUGUGUGGUGGAAGAGGCUGGGCAGCUAGCUACUGGGGACCUUGUGCUGAGGCUUCCAGGACAAAGCCCCAGUCUGGCUCUCCCCCAGCCUCUCAGGGGCACUGGCUGGUCACAUCCACUGAGUAUUGAUCGGUUGGACUUUAGGGAAGAGCCUCCUCCUUCCCAUUCCUUUCUGCCACCCUGGAAUGGCCACCUUAAUCGUCAUCUCCCUCUUGCGGUCGCACUAGUGUGGAAUUCUCGGGUGUCAAGG"}, "B7": {"name": "ENSMUSG00000061578.130|Ksr2 (ssRNA)", "RNA": "GGGAGUUCUACAGUCCGACGAUCGCUUCGAUAUCCGCAUGCUAACCUUUACCAGUUCACCAUCAUUCAUGGCUUCCCCCAAAGUCCCGAGUCCUGAGAACCGGGGCUGUGGCAAGAGAGUUCUGGUGUGUUCUCUCUGUGGGGCUAGCAAUGCCGGGGUUAAGUUCUCCCUCGGUGAUGGAGACGGUCCUGGGUAUGCAUGAUGGGUUACAUGGGUGUGUGUGUGUGUGUAACUGUUUACAAUGGUCUCCCUGCCUCUCACGGGCUGUGUUCCAGGAGAAUGCACAUAGAGAGGUUCUGUGGUCUCUUGCGGUCGCACUAGUGUGGAAUUCUCGGGUGUCAAGG"}, "B8": {"name": "ENSMUSG00000061578.131|Ksr2 (ssRNA)", "RNA": "GGGAGUUCUACAGUCCGACGAUCGCUUCGAUAUCCGCAUGCUAACCAGUUCACCAUCAUUCAUGGCUUCCCCCAAAGUCCCGAGUCCUGAGAACCGGGGCUGUGGCAAGAGAGUUCUGGUGUGUUCUCUCUGUGGGGCUAGCAAUGCCGGGGUUAAGUUCUCCCUCGGUGAUGGAGACGGUCCUGGGUAUGCAUGAUGGGUUACAUGGGUGUGUGUGUGUGUGUAACUGUUUACAAUGGUCUCCCUGCCUCUCACGGGCUGUGUUCCAGGAGAAUGCACAUAGAGAGGUUCUGUGGUCUCUGCCUCUUGCGGUCGCACUAGUGUGGAAUUCUCGGGUGUCAAGG"}, "B9": {"name": "ENSMUSG00000061578.129|Ksr2 (ssRNA)", "RNA": "GGGAGUUCUACAGUCCGACGAUCGCUUCGAUAUCCGCAUGCUAGGUGUGACCUUUACCAGUUCACCAUCAUUCAUGGCUUCCCCCAAAGUCCCGAGUCCUGAGAACCGGGGCUGUGGCAAGAGAGUUCUGGUGUGUUCUCUCUGUGGGGCUAGCAAUGCCGGGGUUAAGUUCUCCCUCGGUGAUGGAGACGGUCCUGGGUAUGCAUGAUGGGUUACAUGGGUGUGUGUGUGUGUGUAACUGUUUACAAUGGUCUCCCUGCCUCUCACGGGCUGUGUUCCAGGAGAAUGCACAUAGAGAGGUUCCUCUUGCGGUCGCACUAGUGUGGAAUUCUCGGGUGUCAAGG"}, "B10": {"name": "ENSMUSG00000058297.297|Spock2 (ssRNA)", "RNA": "GGGAGUUCUACAGUCCGACGAUCGCUUCGAUAUCCGCAUGCUAUGAGAGAGAGAAUACCCGAGGGCCACCCUGAUGCCCAGGAAGAGUGAGGGCAGCCCCCUGUGUGGUGGAAGAGGCUGGGCAGCUAGCUACUGGGGACCUUGUGCUGAGGCUUCCAGGACAAAGCCCCAGUCUGGCUCUCCCCCAGCCUCUCAGGGGCACUGGCUGGUCACAUCCACUGAGUAUUGAUCGGUUGGACUUUAGGGAAGAGCCUCCUCCUUCCCAUUCCUUUCUGCCACCCUGGAAUGGCCACCUUAAUCGUCCUCUUGCGGUCGCACUAGUGUGGAAUUCUCGGGUGUCAAGG"}, "B11": {"name": "ENSMUSG00000058297.288|Spock2 (ssRNA)", "RNA": "GGGAGUUCUACAGUCCGACGAUCGCUUCGAUAUCCGCAUGCUAAGAGAGAGAGAGAGAGAGAGAGAGAGAGAGAAAGAGAGAGAGAAUGAGAGAGAAUGAGAGAGAGAAUACCCGAGGGCCACCCUGAUGCCCAGGAAGAGUGAGGGCAGCCCCCUGUGUGGUGGAAGAGGCUGGGCAGCUAGCUACUGGGGACCUUGUGCUGAGGCUUCCAGGACAAAGCCCCAGUCUGGCUCUCCCCCAGCCUCUCAGGGGCACUGGCUGGUCACAUCCACUGAGUAUUGAUCGGUUGGACUUUAGGGAAGCUCUUGCGGUCGCACUAGUGUGGAAUUCUCGGGUGUCAAGG"}}, "note": "The full ranking holds about 9,900 sequences; the median of “r (bound/input frequency ratio)” is about 0.7, and the highest 2% start at about 6.5. The list comes from a sample in which the highest values are over-represented; it also holds similar and randomly drawn sequences."}
{"target": "TDP-43 (Homo sapiens, UniProt Q13148 1-414)", "sequence (Q13148 whole entry)": "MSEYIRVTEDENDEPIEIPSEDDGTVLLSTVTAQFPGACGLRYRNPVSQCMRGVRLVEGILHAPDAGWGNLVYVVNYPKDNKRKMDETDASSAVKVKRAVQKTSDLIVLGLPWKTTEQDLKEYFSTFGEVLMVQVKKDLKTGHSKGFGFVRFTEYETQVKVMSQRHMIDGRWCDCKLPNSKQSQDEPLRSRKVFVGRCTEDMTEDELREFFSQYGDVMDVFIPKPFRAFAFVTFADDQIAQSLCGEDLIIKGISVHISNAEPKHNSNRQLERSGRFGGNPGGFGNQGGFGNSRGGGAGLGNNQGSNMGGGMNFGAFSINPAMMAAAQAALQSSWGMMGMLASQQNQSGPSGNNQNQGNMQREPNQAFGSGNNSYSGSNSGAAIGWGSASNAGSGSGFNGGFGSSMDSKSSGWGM", "experiment": "RNA Bind-n-Seq with designed 260-mer pool; 25 mM Tris-HCl, 150 mM KCl, 3 mM MgCl2, BSA (printed 500 mg/mL), 20 units/mL SUPERase IN; pH not stated; 500 nM RNA pool, 1 h, 4 C; TDP-43 5, 50, 500 nM; high values mean tight binding", "details": "protein: recombinant; tags: SBP (GST cleaved off with PreScission; pGEX-GST-SBP)", "in_short": "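In 25 mM Tris-HCl, 150 mM KCl, 3 mM MgCl2, BSA and SUPERase IN, 500 nM of an in vitro-transcribed 260-nt 3′ UTR oligo pool was incubated for 1 h at 4 °C with SBP-tagged TDP-43 (5, 50 or 500 nM) captured on streptavidin beads. RNA remaining after washes was biotin-eluted, reverse transcribed, PCR-amplified and sequenced. Binding, R, is the bound-sample abundance of each oligo, normalized to mapped reads, divided by its abundance in input. Each duplicate used a separate, independent protein batch.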"}
{"binder": "B1", "binding signal": "0.689 R (bound/input frequency ratio)"}
{"binder": "B2", "binding signal": "0.976 R (bound/input frequency ratio)"}
{"binder": "B3", "binding signal": "7.21 R (bound/input frequency ratio)"}
{"binder": "B4", "binding signal": "8.35 R (bound/input frequency ratio)"}
{"binder": "B5", "binding signal": "6.3 R (bound/input frequency ratio)"}
{"binder": "B6", "binding signal": "3.7 R (bound/input frequency ratio)"}
{"binder": "B7", "binding signal": "6.59 R (bound/input frequency ratio)"}
{"binder": "B8", "binding signal": "3.31 R (bound/input frequency ratio)"}
{"binder": "B9", "binding signal": "4.45 R (bound/input frequency ratio)"}
{"binder": "B10", "binding signal": "4.65 R (bound/input frequency ratio)"}
{"binder": "B11", "binding signal": "7.62 R (bound/input frequency ratio)"}
